Test [1] concerns the target RAC-alpha serine/threonine-protein kinase (Homo sapiens) (UniProt P31749). Particulars: at 0.1 µM.
Test [2] shares this target. The note with it: at 1 µM.
Test [3] deals with RAC-beta serine/threonine-protein kinase (Homo sapiens) (UniProt P31751). The note with it: at 0.1 µM.
Test [4] shares this target. The note with it: at 1 µM.
Test [5] deals with RAC-gamma serine/threonine-protein kinase (Homo sapiens) (UniProt Q9Y243). The note with it: at 0.1 µM.
Test [6] has the same target. Particulars: at 1 µM.
Test [7] has as its target G protein-coupled receptor kinase 6 (Homo sapiens) (UniProt P43250). The note with it: at 0.1 µM.
Test [8] shares this target. Particulars: at 1 µM.
Test [9] deals with T1, Rhodopsin kinase GRK7 (Homo sapiens) (UniProt Q8WTQ7).
T1 sequence (whole entry): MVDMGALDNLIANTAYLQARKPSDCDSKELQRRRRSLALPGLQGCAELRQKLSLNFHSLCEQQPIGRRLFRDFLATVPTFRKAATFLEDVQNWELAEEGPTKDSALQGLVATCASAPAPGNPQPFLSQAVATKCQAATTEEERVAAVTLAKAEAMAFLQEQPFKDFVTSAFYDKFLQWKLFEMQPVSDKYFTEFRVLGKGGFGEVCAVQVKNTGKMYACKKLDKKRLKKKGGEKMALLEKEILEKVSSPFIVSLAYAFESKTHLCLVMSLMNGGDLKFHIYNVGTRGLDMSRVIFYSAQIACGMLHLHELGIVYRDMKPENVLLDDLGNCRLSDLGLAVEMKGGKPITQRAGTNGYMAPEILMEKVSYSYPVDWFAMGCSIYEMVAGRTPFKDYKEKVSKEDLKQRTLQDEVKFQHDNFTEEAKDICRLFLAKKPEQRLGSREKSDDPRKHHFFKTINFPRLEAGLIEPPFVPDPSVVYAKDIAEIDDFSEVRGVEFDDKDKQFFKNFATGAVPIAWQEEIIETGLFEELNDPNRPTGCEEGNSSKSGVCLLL
The note with it: at 0.1 µM.

In test [10] the target is T1, Rhodopsin kinase GRK7 (Homo sapiens). The note with it: at 1 µM.
Test [11] has as its target Serine/threonine-protein kinase MRCK alpha (Homo sapiens) (UniProt Q5VT25). The note with it: at 0.1 µM.
For test [12] the target is unchanged. Particulars: at 1 µM.
Test [13] addresses Serine/threonine-protein kinase MRCK beta (Homo sapiens) (UniProt Q9Y5S2). The note with it: at 0.1 µM.
For test [14] the target is unchanged. Particulars: at 1 µM.
Test [15] has as its target Ribosomal protein S6 kinase alpha-5 (Homo sapiens) (UniProt O75582). The note with it: at 0.1 µM.
The target is the same in test [16]. Particulars: at 1 µM.
For test [17], the target named is Ribosomal protein S6 kinase alpha-4 (Homo sapiens) (UniProt O75676). Particulars: at 0.1 µM.
Test [18] has the same target. The note with it: at 1 µM.
Test [19] concerns the target Ribosomal protein S6 kinase beta-1 (Homo sapiens) (UniProt P23443). The note with it: at 0.1 µM.
The target is the same in test [20]. The note with it: at 1 µM.

Chain of RAC-gamma serine/threonine-protein kinase (Homo sapiens) (Q9Y243 whole entry): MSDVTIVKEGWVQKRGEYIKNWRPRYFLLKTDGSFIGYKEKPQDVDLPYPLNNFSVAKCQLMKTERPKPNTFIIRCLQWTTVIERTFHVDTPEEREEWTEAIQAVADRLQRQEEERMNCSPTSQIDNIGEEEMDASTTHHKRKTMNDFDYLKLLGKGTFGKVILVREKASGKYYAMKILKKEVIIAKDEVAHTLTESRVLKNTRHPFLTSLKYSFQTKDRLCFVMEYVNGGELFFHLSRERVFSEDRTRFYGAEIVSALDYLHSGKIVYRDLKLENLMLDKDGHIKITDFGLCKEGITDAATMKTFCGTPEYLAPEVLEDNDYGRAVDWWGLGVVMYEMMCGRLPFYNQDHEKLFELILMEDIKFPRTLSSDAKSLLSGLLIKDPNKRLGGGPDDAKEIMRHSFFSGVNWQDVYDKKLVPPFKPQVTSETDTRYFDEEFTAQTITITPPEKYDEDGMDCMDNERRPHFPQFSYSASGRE
Chain of Serine/threonine-protein kinase MRCK beta (Homo sapiens) (Q9Y5S2 whole entry): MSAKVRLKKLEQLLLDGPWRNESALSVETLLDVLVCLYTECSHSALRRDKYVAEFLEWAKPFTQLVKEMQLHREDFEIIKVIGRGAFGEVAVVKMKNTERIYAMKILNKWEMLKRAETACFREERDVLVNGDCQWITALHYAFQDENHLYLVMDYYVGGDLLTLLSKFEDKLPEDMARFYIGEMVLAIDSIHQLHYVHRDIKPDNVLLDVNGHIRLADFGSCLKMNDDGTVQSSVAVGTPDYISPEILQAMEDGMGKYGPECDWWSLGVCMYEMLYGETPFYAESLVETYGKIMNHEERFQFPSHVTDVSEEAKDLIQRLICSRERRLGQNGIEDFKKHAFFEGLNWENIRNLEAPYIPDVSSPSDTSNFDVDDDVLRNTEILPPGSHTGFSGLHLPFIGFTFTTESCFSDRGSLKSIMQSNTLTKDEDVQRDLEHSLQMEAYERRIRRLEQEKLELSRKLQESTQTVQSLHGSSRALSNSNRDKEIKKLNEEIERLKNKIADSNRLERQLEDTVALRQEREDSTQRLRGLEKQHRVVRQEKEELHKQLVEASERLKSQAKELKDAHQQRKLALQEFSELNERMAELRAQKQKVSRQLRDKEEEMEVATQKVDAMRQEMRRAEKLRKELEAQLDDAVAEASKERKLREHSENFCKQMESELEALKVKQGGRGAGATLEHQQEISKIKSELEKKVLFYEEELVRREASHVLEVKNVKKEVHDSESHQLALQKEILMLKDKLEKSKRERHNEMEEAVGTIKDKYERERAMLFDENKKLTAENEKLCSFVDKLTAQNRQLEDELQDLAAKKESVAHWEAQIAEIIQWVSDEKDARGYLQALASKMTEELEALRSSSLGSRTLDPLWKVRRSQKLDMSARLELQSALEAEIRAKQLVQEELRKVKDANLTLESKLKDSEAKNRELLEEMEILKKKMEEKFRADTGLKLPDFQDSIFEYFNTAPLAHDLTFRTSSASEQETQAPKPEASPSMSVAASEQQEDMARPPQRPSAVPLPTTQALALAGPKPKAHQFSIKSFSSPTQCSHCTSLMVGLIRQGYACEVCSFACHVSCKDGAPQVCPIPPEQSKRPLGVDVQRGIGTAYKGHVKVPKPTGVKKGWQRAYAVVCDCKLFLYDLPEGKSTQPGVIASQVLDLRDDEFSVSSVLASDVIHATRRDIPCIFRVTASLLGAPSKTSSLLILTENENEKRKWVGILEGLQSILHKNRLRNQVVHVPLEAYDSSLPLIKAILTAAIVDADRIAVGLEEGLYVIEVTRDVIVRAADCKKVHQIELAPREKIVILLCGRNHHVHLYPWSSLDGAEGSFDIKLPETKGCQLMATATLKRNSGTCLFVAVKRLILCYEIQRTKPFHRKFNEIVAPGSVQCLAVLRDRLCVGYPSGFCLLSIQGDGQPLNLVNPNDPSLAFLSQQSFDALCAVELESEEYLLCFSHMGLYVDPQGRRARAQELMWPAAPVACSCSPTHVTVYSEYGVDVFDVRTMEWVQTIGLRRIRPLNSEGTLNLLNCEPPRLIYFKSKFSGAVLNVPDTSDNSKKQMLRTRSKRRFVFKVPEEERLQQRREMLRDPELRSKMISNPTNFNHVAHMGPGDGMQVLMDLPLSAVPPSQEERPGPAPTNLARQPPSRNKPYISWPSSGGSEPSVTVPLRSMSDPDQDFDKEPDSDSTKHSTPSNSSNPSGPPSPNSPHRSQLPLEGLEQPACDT
Chain of Ribosomal protein S6 kinase alpha-4 (Homo sapiens) (O75676 whole entry, looked up): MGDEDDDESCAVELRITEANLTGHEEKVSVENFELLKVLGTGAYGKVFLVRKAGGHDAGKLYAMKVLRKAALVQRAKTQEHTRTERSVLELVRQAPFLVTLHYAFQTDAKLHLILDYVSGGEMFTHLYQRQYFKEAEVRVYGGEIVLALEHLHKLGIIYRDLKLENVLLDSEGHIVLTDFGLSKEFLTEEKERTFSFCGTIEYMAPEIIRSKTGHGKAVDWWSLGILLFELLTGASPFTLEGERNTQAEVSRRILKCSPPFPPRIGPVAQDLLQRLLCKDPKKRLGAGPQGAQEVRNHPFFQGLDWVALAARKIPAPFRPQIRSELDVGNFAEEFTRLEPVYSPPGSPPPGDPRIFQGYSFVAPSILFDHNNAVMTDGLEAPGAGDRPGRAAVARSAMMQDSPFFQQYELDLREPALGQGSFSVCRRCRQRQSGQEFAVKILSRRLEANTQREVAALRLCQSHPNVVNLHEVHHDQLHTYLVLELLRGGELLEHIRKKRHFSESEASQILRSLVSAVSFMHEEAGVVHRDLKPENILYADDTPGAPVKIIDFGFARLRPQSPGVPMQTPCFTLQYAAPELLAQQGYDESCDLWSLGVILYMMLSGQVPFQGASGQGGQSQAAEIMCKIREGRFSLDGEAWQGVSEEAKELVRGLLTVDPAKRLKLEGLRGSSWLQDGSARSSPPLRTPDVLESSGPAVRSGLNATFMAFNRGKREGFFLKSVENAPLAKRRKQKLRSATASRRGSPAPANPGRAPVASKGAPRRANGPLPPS
Chain of Ribosomal protein S6 kinase beta-1 (Homo sapiens) (P23443 whole entry, looked up): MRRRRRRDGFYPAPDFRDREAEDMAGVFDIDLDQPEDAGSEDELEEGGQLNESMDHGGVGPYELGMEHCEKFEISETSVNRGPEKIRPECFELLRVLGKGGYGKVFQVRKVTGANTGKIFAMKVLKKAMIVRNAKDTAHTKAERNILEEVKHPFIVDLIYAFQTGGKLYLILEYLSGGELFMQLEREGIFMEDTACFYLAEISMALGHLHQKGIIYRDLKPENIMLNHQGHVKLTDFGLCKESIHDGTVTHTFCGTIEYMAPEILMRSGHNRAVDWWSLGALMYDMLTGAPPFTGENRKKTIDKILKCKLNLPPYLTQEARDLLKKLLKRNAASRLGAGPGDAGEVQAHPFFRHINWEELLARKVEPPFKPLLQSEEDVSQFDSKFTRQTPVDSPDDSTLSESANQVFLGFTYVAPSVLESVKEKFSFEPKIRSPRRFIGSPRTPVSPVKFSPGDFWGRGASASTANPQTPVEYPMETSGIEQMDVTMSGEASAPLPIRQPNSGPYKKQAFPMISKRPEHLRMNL
Chain of G protein-coupled receptor kinase 6 (Homo sapiens) (P43250 whole entry, looked up): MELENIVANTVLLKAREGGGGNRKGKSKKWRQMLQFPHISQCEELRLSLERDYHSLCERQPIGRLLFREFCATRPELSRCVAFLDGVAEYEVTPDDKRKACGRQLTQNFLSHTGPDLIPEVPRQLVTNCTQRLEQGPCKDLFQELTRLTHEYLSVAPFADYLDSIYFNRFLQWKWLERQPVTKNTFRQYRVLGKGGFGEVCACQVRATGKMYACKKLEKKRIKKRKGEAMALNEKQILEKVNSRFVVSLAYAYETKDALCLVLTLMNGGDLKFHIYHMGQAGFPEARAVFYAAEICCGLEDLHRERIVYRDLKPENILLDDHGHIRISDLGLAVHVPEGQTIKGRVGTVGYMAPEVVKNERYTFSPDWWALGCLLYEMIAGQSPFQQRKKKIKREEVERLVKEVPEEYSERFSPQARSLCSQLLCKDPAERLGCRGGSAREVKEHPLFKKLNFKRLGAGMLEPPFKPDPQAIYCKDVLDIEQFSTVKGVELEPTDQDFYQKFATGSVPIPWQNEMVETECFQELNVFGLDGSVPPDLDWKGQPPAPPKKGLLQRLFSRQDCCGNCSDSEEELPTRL
Chain of Ribosomal protein S6 kinase alpha-5 (Homo sapiens) (O75582 whole entry, looked up): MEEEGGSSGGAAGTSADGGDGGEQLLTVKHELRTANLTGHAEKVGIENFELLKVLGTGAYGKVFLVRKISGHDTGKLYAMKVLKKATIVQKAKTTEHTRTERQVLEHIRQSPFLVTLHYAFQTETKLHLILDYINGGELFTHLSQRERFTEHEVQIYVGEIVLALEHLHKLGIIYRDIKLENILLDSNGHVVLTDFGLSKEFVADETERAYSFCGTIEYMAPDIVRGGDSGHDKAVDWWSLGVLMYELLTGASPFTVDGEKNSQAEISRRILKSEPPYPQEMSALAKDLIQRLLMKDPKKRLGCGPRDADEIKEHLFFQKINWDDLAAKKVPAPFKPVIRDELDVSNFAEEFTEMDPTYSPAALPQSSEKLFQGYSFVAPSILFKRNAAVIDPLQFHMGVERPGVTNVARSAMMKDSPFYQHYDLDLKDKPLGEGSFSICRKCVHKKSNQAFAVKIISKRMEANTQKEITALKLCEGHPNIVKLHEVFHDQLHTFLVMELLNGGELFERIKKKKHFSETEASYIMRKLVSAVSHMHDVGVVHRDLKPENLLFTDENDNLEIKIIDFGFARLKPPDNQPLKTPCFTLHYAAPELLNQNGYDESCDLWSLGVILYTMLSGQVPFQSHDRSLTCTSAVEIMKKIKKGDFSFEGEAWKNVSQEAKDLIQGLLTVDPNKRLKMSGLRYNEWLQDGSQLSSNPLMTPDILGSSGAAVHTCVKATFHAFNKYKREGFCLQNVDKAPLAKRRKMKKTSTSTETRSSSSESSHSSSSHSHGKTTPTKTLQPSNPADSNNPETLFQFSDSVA

Broadly, the inhibition is the relative decrease from the control value, in per cent. As for `CN(C)CCCNc1nccc(-c2c(-c3ccc(F)cc3)nn3cc(C(F)(F)F)ccc23)n1`, the inhibition in test [1] is -2.46%; in test [2], -2.95%; in test [3], -2.07%; in [4] it was -3.03%; in test [5] it was -2.14%; in test [6], -2.29%. The inhibition in [7] was 0.16%; in test [8], -2.93%; in test [9] it was -0.49%; in test [10] it was -5.64%; in test [11], 0.46%; in test [12], 1.03%. Besides, the inhibition in test [13] is 0.48%; in test [14], 1.09%; in test [15], 1.3%; in test [16], 2.69%; in test [17], 1.95%; in test [18], 4.5%. For the same compound, the values for the inhibition in test [19] and in [20] were 2.93% and 3.55%, respectively.
Take `COc1ccc(C2=C(N3CCc4ccccc43)C(=O)NC2=O)cc1`: the inhibition in test [1] came out at 0.6%; in test [2] it was 0.96%; in [3] it was 2.65%; in test [4], 1.87%; in [5], 1.01%; in test [6], 2.72%. In addition, the inhibition in test [7] was 8.72%; in test [8], 8.49%; in test [9] it was 27.9%; in [10], 20.3%; in test [11], -0.56%; in test [12] it was -0.21%. Moreover, the inhibition in [13] was 1.1%; in test [14] it was 0.12%; in test [15], 4.26%; in test [16] it was 3.53%; in test [17], 2.26%; in [18], 3.24%. For the same compound, the inhibition is 1.91% in test [19] and 3.41% in test [20].
On to `Fc1ccc(-c2ncn(C3CCNCC3)c2-c2ccnc(Oc3ccc4c(c3)OCO4)n2)cc1`, for which the inhibition in test [1] came to 2.04%; in test [2] it was 1.04%; in [3], 0.93%; in test [4], 2.21%; in [5], 0.23%; in test [6], 3.88%. In addition, the inhibition in test [7] is 0.51%; in test [8], 2.27%; in [9], 9.41%; in test [10], 2.9%; in test [11], -2.57%; in [12], 9.23%. Further, the inhibition in test [13] is 0.96%; in test [14] it was 2.94%; in [15] it was -2.64%; in test [16], -3.44%; in test [17] it was 3.63%; in test [18], 4.53%. Further, the inhibition came out at 2.58% in [19] and 5.14% in [20].
With `Fc1ccc(-c2ncn(C3CCNCC3)c2-c2ccnc(Oc3ccc(Oc4ccccc4)cc3)n2)cc1`, the inhibition in test [1] is 1.23%; in test [2], 1.87%; in test [3], 1.23%; in test [4], 1.51%; in test [5] it was 2.28%; in test [6], 4.62%. The inhibition amounted to 3.64% in test [7]; 6.73% in test [8]; 10.9% in test [9]; 3.4% in test [10]; 5.81% in test [11]; 7.37% in test [12]. Also, the inhibition in test [13] was -0.26%; in test [14] it was 1.5%; in test [15], 10.2%; in test [16], 11.9%; in test [17], 2.53%; in test [18], 5.09%. For the same compound, the values for the inhibition in test [19] and in [20] were 2.41% and 4.57%, respectively.
Regarding `NC(=O)c1ccc(Oc2nccc(-c3c(-c4ccc(F)cc4)ncn3C3CCNCC3)n2)cc1`, the inhibition in [1] amounted to 1.54%; in test [2] it was 3.25%; in test [3] it was 2.45%; in test [4], 1.86%; in test [5] it was 3.04%; in [6] it was 7.31%. The inhibition is 4.21% in test [7]; 7.44% in [8]; -1.91% in test [9]; 2.41% in test [10]; 5.74% in test [11]; 5.95% in [12]. The inhibition in test [13] was 1.2%; in [14], 2.3%; in test [15], -2.57%; in [16], -1.95%; in test [17], 3.42%; in test [18] it was 5.79%. Also, the inhibition turned out to be 3.21% in test [19] and 5.34% in test [20].
`O=C1Nc2ccccc2/C1=C/Nc1ccc(-n2cncn2)cc1`: the inhibition in test [1] was 0.19%; in test [2] it was -0.09%; in test [3], 1.56%; in test [4], 0.9%; in [5] it was 0.39%; in [6], 2.21%. Further, the inhibition in [7] was found to be 7.2%; in [8], 14.8%; in test [9], 5.5%; in [10], 14.9%; in test [11] it was 0.72%; in test [12], 3.59%. For the same compound, the inhibition in [13] was determined as 0.37%; in test [14], 1.08%; in test [15], 5.48%; in test [16], 8.54%; in test [17], 3.95%; in test [18], 13.4%. For the same compound, the inhibition in test [19] was found to be 2.05%; in test [20] it was 9.06%.
For the compound `FC(F)(F)c1cccc(Nc2nccc(-c3cnn4nc(-c5ccccc5)ccc34)n2)c1`, the inhibition in [1] was 0.83%; in [2] it was 0.65%; in test [3] it was 0.62%; in [4] it was 1.58%; in [5], 0.22%; in test [6] it was -2.03%. The inhibition in test [7] was -2.23%; in [8] it was -0.87%; in test [9] it was 4.12%; in test [10] it was 6.07%; in [11], -4.69%; in [12], -0.12%. In addition, the inhibition in [13] worked out at 0.14%; in test [14], 0.03%; in test [15], 1.36%; in test [16] it was 0.17%; in [17], 1.71%; in test [18] it was 0.86%. The inhibition is 1.59% in [19] and 0.67% in [20].

The values above are taken from ChEMBL document CHEMBL1961873, “Compounds: GSK PKIS; Assays: Nanosyn kinase panel” (2012).
